Test results from PubChem BioAssay AID1159580 (chemical genetic matrix, 2015).
In all, about 5,500 compounds went through this assay and about 2,000 (36%) were called active. Inconclusive results (about 18%) are left out. Cut-off read from the data, not from the text of the source: active = normalized growth mostly below about 0.91 (no sharp cut-off); inconclusive = no clear call, values can overlap the other calls; inactive = mostly above about 0.92. The list shows a part of the results.

Test: chemical genetic growth profiling, strain panel (AID 1159580);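 note: tested at 20 µM; growth read once vehicle control cultures reached saturation at 30 °C; 1 = growth at the plate median or of vehicle wells; lower values mean less growth of the strain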
Conditions: growth OD

Measured: normalized growth

CC(Cc1cccc(C(F)(F)F)c1)NCCOC(=O)c1ccccc1 (configuration not stated)
active: S. cerevisiae deletion strains, locus YLR262C, strain YPT6 (second series), hits give low values 0.785 | S. cerevisiae deletion strains, locus YLR342W, strain FKS1 (second series), hits give low values 0.745 | S. cerevisiae deletion strains, locus YLR342W, strain FKS1, hits give low values 0.88 | S. cerevisiae deletion strains, locus YOR270C, strain vph1, hits give low values 0.72 | S. cerevisiae deletion strains, locus YPL051W, strain arl3, hits give low values 0.904
inactive: S. cerevisiae deletion strains, locus YJR075W, strain HOC1, hits give low values 0.886 | S. cerevisiae deletion strains, locus YKL009W, strain mrt4, hits give low values 0.974 | S. cerevisiae deletion strains, locus YKL068W, hits give low values 1.01 | S. cerevisiae deletion strains, locus YKL085W, strain MDH1 (second series), hits give low values 0.998 | S. cerevisiae deletion strains, locus YKL085W, strain MDH1, hits give low values 0.998 | S. cerevisiae deletion strains, locus YKL160W, strain elf1, hits give low values 0.946 | S. cerevisiae deletion strains, locus YKL190W, strain CNB1, hits give low values 0.982 | S. cerevisiae deletion strains, locus YKR001C, strain vps1, hits give low values 1.03 | S. cerevisiae deletion strains, locus YKR026C, strain gcn3, hits give low values 0.987 | S. cerevisiae deletion strains, locus YKR091W, strain srl3, hits give low values 1 | S. cerevisiae deletion strains, locus YLL001W, strain dnm1, hits give low values 0.935 | S. cerevisiae deletion strains, locus YLL026W, hits give low values 0.933 | S. cerevisiae deletion strains, locus YLL041C, strain sdh2, hits give low values 0.993 | S. cerevisiae deletion strains, locus YLR027C, strain aat2, hits give low values 0.93 | S. cerevisiae deletion strains, locus YLR039C, strain RIC1, hits give low values 1.02 | S. cerevisiae deletion strains, locus YLR058C, strain SHM2, hits give low values 0.967 | S. cerevisiae deletion strains, locus YLR102C, strain apc9, hits give low values 1.02 | S. cerevisiae deletion strains, locus YLR113W, strain HOG1, hits give low values 1 | S. cerevisiae deletion strains, locus YLR221C, strain rsa3, hits give low values 0.956 | S. cerevisiae deletion strains, locus YLR258W, strain gsy2, hits give low values 0.974 | S. cerevisiae deletion strains, locus YLR262C, strain YPT6, hits give low values 1.01 | S. cerevisiae deletion strains, locus YLR268W, strain sec22, hits give low values 0.992 | S. cerevisiae deletion strains, locus YLR320W, strain mms22, hits give low values 0.913 | S. cerevisiae deletion strains, locus YLR330W, strain CHS5, hits give low values 0.991 | S. cerevisiae deletion strains, locus YLR357W, strain rsc2, hits give low values 0.987 | S. cerevisiae deletion strains, locus YLR370C, strain arc18, hits give low values 0.931 | S. cerevisiae deletion strains, locus YLR371W, strain rom2, hits give low values 1.02 | S. cerevisiae deletion strains, locus YLR384C, strain iki3, hits give low values 0.988 | S. cerevisiae deletion strains, locus YLR418C, strain cdc73, hits give low values 0.978 | S. cerevisiae deletion strains, locus YML016C, strain PPZ1, hits give low values 0.989 | S. cerevisiae deletion strains, locus YML032C, strain rad52, hits give low values 0.941 | S. cerevisiae deletion strains, locus YML120C, strain ndi1, hits give low values 0.953 | S. cerevisiae deletion strains, locus YML124C, strain tub3, hits give low values 1.02 | S. cerevisiae deletion strains, locus YMR058W, strain fet3, hits give low values 0.905 | S. cerevisiae deletion strains, locus YMR078C, strain ctf18, hits give low values 1.02 | S. cerevisiae deletion strains, locus YMR125W, strain sto1, hits give low values 0.97 | S. cerevisiae deletion strains, locus YMR129W, hits give low values 0.985 | S. cerevisiae deletion strains, locus YMR205C, strain PFK2, hits give low values 0.961 | S. cerevisiae deletion strains, locus YMR223W, strain ubp8, hits give low values 0.947 | S. cerevisiae deletion strains, locus YMR231W, strain pep5, hits give low values 1 | S. cerevisiae deletion strains, locus YMR263W, strain SAP30, hits give low values 0.962 | S. cerevisiae deletion strains, locus YMR307W, strain GAS1, hits give low values 0.955 | S. cerevisiae deletion strains, locus YNL067W, strain RPL9B, hits give low values 0.923 | S. cerevisiae deletion strains, locus YNL071W, strain lat1, hits give low values 0.996 | S. cerevisiae deletion strains, locus YNL128W, strain TEP1, hits give low values 0.951 | S. cerevisiae deletion strains, locus YNL153C, strain GIM3, hits give low values 0.938 | S. cerevisiae deletion strains, locus YNL183C, strain NPR1, hits give low values 0.895 | S. cerevisiae deletion strains, locus YNL209W, strain ssb2, hits give low values 0.963 | S. cerevisiae deletion strains, locus YNL233W, strain BNI4, hits give low values 0.877 | S. cerevisiae deletion strains, locus YNL248C, strain rpa49, hits give low values 0.906 | S. cerevisiae deletion strains, locus YNL250W, strain rad50, hits give low values 1.03 | S. cerevisiae deletion strains, locus YNL271C, strain bni1, hits give low values 1.01 | S. cerevisiae deletion strains, locus YNL298W, strain CLA4, hits give low values 1.01 | S. cerevisiae deletion strains, locus YNL307C, strain MCK1, hits give low values 0.974 | S. cerevisiae deletion strains, locus YNL322C, strain KRE1 (second series), hits give low values 1.01 | S. cerevisiae deletion strains, locus YNL322C, strain KRE1, hits give low values 1.01 | S. cerevisiae deletion strains, locus YNR049C, strain mso1, hits give low values 0.998 | S. cerevisiae deletion strains, locus YNR052C, strain pop2, hits give low values 0.921 | S. cerevisiae deletion strains, locus YOL006C, strain TOP1, hits give low values 0.605 | S. cerevisiae deletion strains, locus YOL012C, strain htz1 0.888 | S. cerevisiae deletion strains, locus YOL147C, strain pex11, hits give low values 1.01 | S. cerevisiae deletion strains, locus YOR001W, strain rrp6, hits give low values 0.92 | S. cerevisiae deletion strains, locus YOR061W, strain CKA2, hits give low values 0.994 | S. cerevisiae deletion strains, locus YOR069W, strain VPS5, hits give low values 0.995 | S. cerevisiae deletion strains, locus YOR070C, strain gyp1, hits give low values 0.985 | S. cerevisiae deletion strains, locus YOR080W, strain dia2, hits give low values 0.971 | S. cerevisiae deletion strains, locus YOR083W, strain WHI5, hits give low values 0.913 | S. cerevisiae deletion strains, locus YOR106W, strain vam3, hits give low values 0.906 | S. cerevisiae deletion strains, locus YOR136W, strain idh2, hits give low values 1.01 | S. cerevisiae deletion strains, locus YOR144C, strain elg1, hits give low values 1.02 | S. cerevisiae deletion strains, locus YOR184W, strain ser1, hits give low values 1.01 | S. cerevisiae deletion strains, locus YOR231W, strain MKK1, hits give low values 0.979 | S. cerevisiae deletion strains, locus YOR265W, strain rbl2, hits give low values 0.975 | S. cerevisiae deletion strains, locus YOR290C, strain snf2, hits give low values 0.975 | S. cerevisiae deletion strains, locus YOR316C, strain cot1, hits give low values 1.03 | S. cerevisiae deletion strains, locus YPL055C, strain LGE1, hits give low values 0.954 | S. cerevisiae deletion strains, locus YPL078C, strain atp4, hits give low values 0.944 | S. cerevisiae deletion strains, locus YPL106C, strain sse1, hits give low values 0.975 | S. cerevisiae deletion strains, locus YPL240C, strain hsp82, hits give low values 0.98 | S. cerevisiae deletion strains, locus YPL241C, strain CIN2, hits give low values 0.995 | S. cerevisiae deletion strains, locus YPL256C, strain CLN2, hits give low values 0.969 | S. cerevisiae deletion strains, locus YPR119W, strain clb2, hits give low values 1.02 | S. cerevisiae deletion strains, locus YPR141C, strain kar3, hits give low values 1.02 | S. cerevisiae deletion strains, locus YPR163C, strain tif3, hits give low values 0.928 | S. cerevisiae deletion strains, locus YPR167C, strain met16, hits give low values 1 | S. cerevisiae deletion strains, strain wtn01, hits give low values 0.978 | S. cerevisiae strains, strain wild type, hits give low values 0.955
